# In ChEMBL document CHEMBL3988442, “University of Dundee, Small-Polar-MMV Screening Library” (2021):
# Screen size: about 48,000 compounds; about 13,000 (27%) showed an effect of 50% or more. The list shows a part of the results.
# Test system: Wolbachia pipientis
# Assay: Anti-Wolbachia Cell-Based Screen
# Assay type: functional
# Set-up: scale not given: in the data most compounds retested in dose-response had high values
# Settings: 5 µM
row,Structure (SMILES),Percent Effect
1,O=C(NC[C@H]1OC[C@@H](NCc2cccs2)[C@@H]1O)N1CCOCC1,1.798%
2,CCOc1cncc(N2CCCC2c2nnc3n2CCCCC3)n1 (stereo unspecified),129.6%
3,O=C(NC[C@H]1COCc2nc3cc(F)ccc3n21)c1cccnc1,-2.363%
4,Cc1ccccc1N1CCN(C2CCCN(C(=O)CCC(C)C)C2)CC1 (stereo unspecified),-1.858%
5,Cc1cccc(CN2CCc3c(nc(N4CCC(C)CC4)[nH]c3=O)C2)n1,-8.966%
6,Cc1cc(C(=O)Nc2ccc(CN3CCOCC3)cn2)n(C)n1,-8.587%
7,C[C@@H]1CN(C(=O)c2cc(Cn3cnc4ccccc43)on2)C[C@H](C)O1,-0.2425%
8,CC(C)c1cc(NC(=O)CN2CCc3nn(C)c(=O)cc3C2)on1,-16.14%
9,CC(C)(CNC(=O)c1ccco1)CNC(=O)c1ccco1,-33.3%
10,NC(=O)c1cccc(CCNC(=O)N2CCCC2)c1,-5.891%
11,Cc1cc(NC(=O)NCC2CCOC2)no1 (stereo unspecified),-3.66%
12,CCc1cnc(N2C[C@H]3C[C@H](C(=O)NCC(C)C)[C@@H](C2)O3)nc1,-2.395%
13,O=C(NCC(O)c1ccc(F)cc1F)c1ccccc1 (stereo unspecified),4.07%
14,CN(C(=O)Cc1ccc2c(c1)OCCO2)C1CCCCC1,-4.303%
15,Cc1nccn1CCC1CCCCN1Cc1cccc(CCN)c1 (stereo unspecified),-7.51%
16,NC(=O)C1CCN(C(=O)NCc2ccccc2Cn2cncn2)CC1,-13.11%
17,COc1ccc(CNC(=O)NCc2ccc(C(N)=O)cc2)cn1,4.713%
18,CC(C1CC1)N(C(=O)NCCCn1nc2ccccn2c1=O)C1CC1 (stereo unspecified),-19.29%
19,Cc1occc1C(=O)NCCOc1ccc(C(F)(F)F)cn1,-9.163%
20,COc1cccc(CN2CCN(c3noc(C(C)C)n3)CC2)c1F,-2.027%
21,CC(=O)N[C@@H]1CN(Cc2ccccc2-n2cccn2)C[C@H]1C(C)C,1.725%
22,Cc1cc(NC(=O)C(C)Nc2cccc(COCc3ccco3)c2)on1 (stereo unspecified),82.63%
23,CC(NC(=O)N1CCN(c2cccs2)CC1)c1ccc(C#N)cc1 (stereo unspecified),-13.59%
24,CN(CCCc1cnn(C)c1)C(=O)C1CCCN(C2CCCC2)C1 (stereo unspecified),-4.141%

row,Structure (SMILES),Percent Effect
1,Cc1cc(CN(C)CC2CC(C3CCCCC3)=NO2)no1 (stereo unspecified),7.354%
2,Cn1cc(C(=O)CC2CCCN2C(=O)c2ccn3ccnc3c2)cn1 (stereo unspecified),8.483%
3,c1cc(CN2CCCC(c3noc(C4CC4)n3)C2)no1 (stereo unspecified),4.824%
4,CN(C)c1nccc(N(C)C2CCOCC2)n1,2.354%
5,CC(C)(C)C1CCC(NCCN2CCOCC2)CC1 (stereo unspecified),-13.34%
6,Fc1cccc(CN2CCC(c3noc(-c4ccccn4)n3)CC2)c1F,179%
7,Cn1ccnc1CN(CCO)Cc1ccc(C(F)(F)F)cc1,-12.47%
8,CC(C)c1ncc2c(n1)CN(Cc1ccc3c(c1)OCCO3)CC2,-34.65%
9,Cc1ccc(CC2CCCN(S(C)(=O)=O)C2)nc1 (stereo unspecified),114.6%
10,COCCNC(=O)[C@H]1C[C@@H]2CCN(c3ncccn3)C[C@H]2O1.O=C(O)C(F)(F)F,108.2%
11,CCC[C@H]1CN(CCS(C)(=O)=O)C[C@@H]1NC(=O)Cn1cc(C)cn1,-15.47%
12,COc1ccc(NCc2ccccc2N2CCN(C(C)=O)CC2)cn1,3.995%
13,COc1ccc(C(=O)NS(=O)(=O)c2cncc(Br)c2)cc1OC,-20.98%
14,Cn1c(SCC(O)COCc2ccc(Cl)cc2)nnc1C1CC1 (stereo unspecified),-3.183%
15,Cc1ncc(CN2CCCC2)c2cc(C(=O)c3ccc(Br)cc3)oc12.Cl,139.8%
16,CC(C)C(=O)Nc1ncn(Cc2cccc(Br)c2)n1,13.22%
17,CNC(=O)[C@H]1C[C@@H]2CN(C(=O)c3cccnc3)C[C@@H]2N1S(C)(=O)=O.O=C(O)C(F)(F)F,86.97%
18,Cc1ccc(CC(NC(=O)Cn2cnnn2)c2ccccn2)cc1 (stereo unspecified),13.96%
19,COCC1c2nnn(CC3CC3)c2CCN1C(=O)C1CCOCC1 (stereo unspecified),-9.696%
20,Cc1ncc2c(n1)CN(Cc1nc(-c3cccs3)no1)CC2,104.1%
21,CCN1CCNC(=O)C12CCN(S(=O)(=O)c1ccc(OC)cc1)CC2,15.65%
22,Cc1c(C(=O)N(CCN(C)C)Cc2ccccn2)oc2ccccc12,-10.28%
23,CCN(CC)c1ccc(CNC(=O)c2cccc(C)n2)cn1,13.97%
24,CN1CC(=O)N(c2ccccc2)CC12CCN(C(=O)c1cnccn1)C2.O=C(O)C(F)(F)F (stereo unspecified),102.5%

row,Structure (SMILES),Percent Effect
1,O=c1[nH]c2ccccc2c(=O)n1Cc1nnnn1C1CC1,-11.16%
2,c1cnnc(NCC2CN(CC3CCOCC3)CCO2)c1 (stereo unspecified),103%
3,Cc1ccoc1C(=O)N(CCN(C)C)Cc1ccccn1,-10.81%
4,Cc1cc(CN2CCc3c(CNc4ncccn4)cncc3C2)oc1C.Cl.Cl,20.89%
5,Cn1cc(CN2CC[C@@H]3[C@@H](CCC(=O)N3CCc3ccccc3)C2)cn1,-6.541%
6,O=C(Cc1ccc(F)cc1Cl)N1C[C@@H](CN2CCC(O)CC2)[C@@H](CO)C1,-45.53%
7,CCC(C)(C)C(=O)N1C[C@@H]2C[C@@H](c3nnc(C)[nH]3)O[C@@H]2C1,92.76%
8,CCOc1ccccc1C(CC(=O)N(C)c1ccccc1)NC(C)=O (stereo unspecified),3.437%
9,O=C(NC[C@H]1OC[C@@H](NCc2ccccn2)[C@@H]1O)N1CCOCC1,-13.39%
10,O=C(c1ncoc1C1CC1)N1CCCN(CCCc2ccccc2)CC1,104.8%
11,Cc1nn(C)c(C)c1C1CCCN1C(=O)c1cc[nH]n1 (stereo unspecified),-0.5637%
12,Cc1nccn1CCC1CCN(c2ccncn2)CC1,-24.71%
13,CC(C)c1cc(C(=O)N2CCN(CC3CC3)[C@@H]3CS(=O)(=O)C[C@@H]32)no1,5.38%
14,O=C(c1ccccc1C(F)(F)F)N1C[C@@H](CN2CCOCC2)[C@@H](CO)C1,-0.09435%
15,COc1cc(C)c(NC(=O)CCn2cccc2)cc1OC,27.33%
16,CCc1noc(C(C)N2CCN(Cc3noc(C4CC4)n3)CC2)n1 (stereo unspecified),3.435%
17,CC1CN(c2ccc(CNC(=O)NCCn3ccnc3)cn2)CCO1 (stereo unspecified),-7.777%
18,Cc1cc(CNC(=O)c2cc(NC(=O)C(C)C)ccc2Cl)no1,18.73%
19,O=S1(=O)c2ccccc2C(O)CN1CCO (stereo unspecified),120.8%
20,COc1cccc(-c2noc(C3CCN(Cc4cccs4)C3)n2)c1.Cl (stereo unspecified),4.787%
21,Cc1cn(Cc2ccc(F)cc2)nc1N,105.5%
22,CCn1cc(NC(=O)Nc2ccc3c(c2)OCCO3)cn1,131.1%
23,CC(C)n1c(=O)c2ccccc2n(CCN(C)C)c1=O.Cl,91.55%
